Screening results (PubChem BioAssay)
S2 tox = cell viability loss in ATXN counter-screen; 400,000 tested, 0.49% active; S2 cells (HEK-293 line with an ATXN2-luciferase reporter) viability, CellTiter-Fluor protease fluorescence, 24 h; AID 651635; Potency, µM (top dose mostly 56.7 µM), hits mostly cytotoxic; also: nearly all actives have a fitted effect of over 40% in size
HepG2 viability = kills HepG2 cells in TGF-b inhibitor counter-screen. HepG2 CAGA-GFP viability, ATP luminescence, 18 h. Potency, µM (doses to about 46.1 µM), hits mostly cytotoxic. 410,000 tested, 0.76% active
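CellTiter-Glo luminescence gave cytotoxicity after 18 hours at 37 degrees C. The cells were HepG2 CAGA-GFP in 1% FBS DMEM, stimulated with 500 pg/mL TGF-beta after compound addition. %Activity was normalised to no-cell wells (complete cell-killing) and DMSO (no toxicity), and curves were fitted and classified.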
TDP1 cell noCPT = qHTS for Inhibitors of human tyrosyl-DNA phosphodiesterase 1 (TDP1): qHTS in cells in absence of CPT; Potency, µM (highest dose often 46.2 µM), most hits filed as inhibitors; 420,000 tested, 15% active; AID 686978, 2013; DT40 Tdp1-/- hTDP1 cells, no CPT, ATP luminescence, 48 h; also: nearly all actives have a fitted effect of over 55% in size
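Chicken DT40 Tdp1-/- cells stably complemented with human TDP1 were seeded at 400 cells/well with DMSO in place of 20 nM camptothecin. After compound pinning, cells grew at least 48 hr at 37 °C; viability read by CellTiter-Glo luminescence.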
TGFb inhibitor = TGF-b pathway inhibition. HepG2 CAGA-GFP TGF-b/SMAD3 reporter, GFP fluorescence, 18 h; TGF-beta stimulated, 500 pg/mL final. Potency, µM (series often up to 46.1 µM), actives largely listed as inhibitors. 410,000 tested, 1.2% active. AID 588855; also: nearly all actives have a fitted effect of over 65% in size
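Per well, imaged GFP fluorescence of HEPG2 CAGA-GFP cells gives the signal; cells get compound, then TGF-beta (500 pg/mL final), 18 h at 37 degrees C; %Activity versus -TGF-beta and +DMSO controls.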
ATXN2 expr inh = reduces ATXN2 reporter expression in HEK-293 cells; HEK-293 ATXN2-luciferase reporter, luminescence, 24 h; Potency, µM (highest dose often 57 µM), hits mostly inhibitors; 360,000 tested, 0.72% active; AID 1745845; also: nearly all actives have a fitted effect of over 55% in size
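qHTS (up to 57 uM final) was run with 24 h compound exposure of reporter cells at 37 °C. Each well was multiplexed: SteadyGlo luminescence measured ATXN2-luciferase expression after a fluorogenic Gly-Phe-AFC viability readout (25 uM final).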
TDP1 cell CPT = growth inhibition of DT40 Tdp1-/-;hTDP1 cells with camptothecin (screen for TDP1 inhibitors); chicken DT40 Tdp1-/-;hTDP1 cells + 20 nM CPT, ATP luminescence, 48 h; 420,000 tested, 12% active; Potency, µM (titrated, usually from 46.2 µM), most hits filed as inhibitors; also: nearly all actives have a fitted effect of over 55% in size
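Chicken DT40 Tdp1-/- cells stably complemented with human TDP1 were seeded at 400 cells/well in medium containing 20 nM camptothecin, exposed to pin-transferred compounds, and grown at 37 °C for at least 48 hr. Viability was read as ATP luminescence.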
Of the large screens only hits and unclear results are named; the others gave an inactive call. An excerpt weighted towards active compounds, which were near 17% of everything screened. Calls follow the shape of the dose curve; as a rule, active = well fitted curve in the direction sought with a large enough effect; inconclusive = small, poorly fitted or top-dose-only effect, or another doubt; inactive = no such curve, though single readings can be large; an effect the other way counts as inactive or inconclusive.

CC(C)=C[C@H]1C[C@H](C)[C@H]2CC[C@H](C)c3c(O[C@@H]4OC[C@@H](O)[C@H](O)C4O)c(O)c(C)c1c32 (stereo partly specified)	S2 tox inconclusive, HepG2 viability 22µM, TDP1 cell noCPT inconclusive, TGFb inhibitor inconclusive, ATXN2 expr inh inconclusive
CCN1CCc2c(sc(NC(=O)C3CCCCC3)c2C(=O)OC)C1	TDP1 cell noCPT inconclusive, TDP1 cell CPT 26µM
C=CCOC(=O)C1=C(C)NC(SCC(=O)Nc2nccs2)=C(C#N)C1c1ccc(Cl)cc1 (stereo unspecified)	TDP1 cell noCPT 32µM, TGFb inhibitor inconclusive, TDP1 cell CPT 22µM (no result: S2 tox)
COc1ccc(NC(=O)c2cc(C3CCCCN3S(=O)(=O)Cc3ccccc3)on2)cn1 (stereo unspecified)	TDP1 cell noCPT inconclusive
O=C(Cn1c(=O)[nH]c2ccccc2c1=O)N1CCN(c2cccc(Cl)c2)CC1	none
Cc1cccc2nc(CSc3nc4ccc([N+](=O)[O-])cc4[nH]3)c(Br)n12	TDP1 cell noCPT inconclusive, TGFb inhibitor inconclusive, TDP1 cell CPT inconclusive
COc1cc(Cl)c(NC2=CC(=O)C(=O)c3ccccc32)c(OC)c1	S2 tox 25µM, HepG2 viability 3.5µM, TDP1 cell noCPT inconclusive, TGFb inhibitor 5µM, ATXN2 expr inh inconclusive, TDP1 cell CPT 12µM
CCCOc1ccc(C(=O)N2CCN(c3ccc(N)cc3Cl)CC2)cc1	TDP1 cell noCPT 21µM, TDP1 cell CPT 23µM
O=C1c2ccccc2-c2c1c1ccccc1c(=O)n2CCO	S2 tox inconclusive, TDP1 cell noCPT 7.3µM, ATXN2 expr inh inconclusive, TDP1 cell CPT 6.5µM
O=C(NCc1cccnc1)C1CCC(c2ccc(Cl)cc2)CC1 (stereo unspecified)	TDP1 cell noCPT 16µM, ATXN2 expr inh inconclusive, TDP1 cell CPT inconclusive
Cc1ccc(C)c(C(O)c2ncc(-c3ccc(Cl)cc3)[nH]2)c1 (stereo unspecified)	TDP1 cell noCPT inconclusive, TDP1 cell CPT inconclusive
Cc1ccccc1NC(=O)CCc1nnc2ccc(N3CCC4(CC3)OCCO4)nn12	none
O=S(=O)(N(Cc1ccccc1)[C@@H](CO)Cc1ccccc1)N(Cc1ccccc1)[C@@H](CO)Cc1ccccc1	S2 tox inconclusive, TDP1 cell noCPT 5.62µM, TGFb inhibitor inconclusive, TDP1 cell CPT inconclusive
Cc1ccc(C2CC(=O)c3cnc(N4CCc5ccccc5C4)nc3C2)cc1 (stereo unspecified)	TDP1 cell noCPT 18µM, TDP1 cell CPT inconclusive
CCOc1ncc(S(=O)(=O)N2CCN(CC)CC2)cc1C(=O)O	none
C=CCN1N=C(c2ccc(Cl)s2)CSC1=O	none
CCc1nc2ccc(C(=O)NCCc3ccc(OC)cc3OC)cc2nc1CC	TDP1 cell noCPT 18.4µM, TGFb inhibitor inconclusive, TDP1 cell CPT 25.9µM (no result: S2 tox, ATXN2 expr inh)
COc1cc(/C=N/Nc2nc3c(c(=O)n(C)c(=O)n3C)n2Cc2ccccc2)ccc1OC(=O)c1ccco1	S2 tox inconclusive, TDP1 cell noCPT 5.2µM, ATXN2 expr inh inconclusive, TDP1 cell CPT 5.8µM
COc1ccc(CCNc2nc(-c3ccc(C)cc3)cc(C(F)F)n2)cc1OC	none
O=C(N/N=C/c1cc(Br)ccc1O)c1cccc(N2CCCC2=O)c1	S2 tox inconclusive, TDP1 cell noCPT 4.6µM, TGFb inhibitor inconclusive, ATXN2 expr inh inconclusive, TDP1 cell CPT 1.6µM
COc1ccc(-c2noc(CN3CCN(c4ccccc4OC)CC3)n2)cc1OC	TDP1 cell noCPT inconclusive, TDP1 cell CPT 21µM
COc1cc(S(=O)(=O)N2CCOCC2)ccc1NC(=O)COC(=O)CC12CC3CC(CC(C3)C1)C2	TDP1 cell noCPT 18µM, TGFb inhibitor inconclusive, TDP1 cell CPT inconclusive
CC(C)=C[C@@H]1C[C@H](C)[C@H]2CC[C@H](C)c3c(O)c(O)c(C)c1c32	TDP1 cell noCPT inconclusive, TDP1 cell CPT 21µM
S=C(Nc1ccc(Cl)cc1)N(CCCN1CCOCC1)Cc1cccs1	none
N#CC1C(C#N)N2CCCN2C1c1ccc(Cl)cc1 (stereo unspecified)	TDP1 cell noCPT 7.3µM, TDP1 cell CPT 8.2µM
Cc1nc(NCc2ccccc2)c2cc[nH]c2n1	TDP1 cell noCPT 11.6µM, TDP1 cell CPT inconclusive (no result: ATXN2 expr inh)
COc1cccc(-c2nn(-c3ccc(C)cc3)cc2C(=O)N2CCc3cc(OC)c(OC)cc3C2)c1	S2 tox inconclusive, TDP1 cell noCPT inconclusive, TDP1 cell CPT 18µM
COCCNc1nc2cc(-c3ccccc3)sc2c(=O)n1C	TDP1 cell noCPT inconclusive, TDP1 cell CPT inconclusive
CC(=O)c1cnc(Oc2cc(Cl)ccc2Cl)nc1C	none
COc1ccc(CN2CCC[C@]3(N[C@H](c4ccc(C(F)(F)F)cc4)[C@@H]4C(=O)N(C)C(=O)[C@@H]43)C2=O)cc1	TDP1 cell noCPT inconclusive, TDP1 cell CPT 23µM
CC(=O)Nc1ccc(SCC(=O)c2cc(C)n(-c3ccccc3)c2C)cc1	none
CC(=O)Nc1cccc(/C(C)=N/NC(=O)c2ccc(O)cc2)c1	none
COc1cc(CCC(=O)Nc2nccs2)cc(OC)c1OC	none
Cc1ccc(C(=O)Nc2ccon2)cc1S(=O)(=O)N1CCCC1	none
Cc1ccc(S(=O)(=O)/C=C/C#N)cc1	TDP1 cell noCPT 0.65µM, TDP1 cell CPT 1.3µM (no result: S2 tox, HepG2 viability, TGFb inhibitor, ATXN2 expr inh)
CCC(=O)NC(=S)Nc1ccc(NC(=S)NC(=O)c2ccccc2)cc1	S2 tox inconclusive, TDP1 cell noCPT 18µM, TDP1 cell CPT inconclusive (no result: ATXN2 expr inh)
COc1ccc(CC(NC(C)=O)C(=O)NC2CCN(c3c4c(nc5ncnn35)CCC4)CC2)cc1OC (stereo unspecified)	S2 tox inconclusive
Cc1cccc(NC(=S)N(CCN2CCOCC2)Cc2cc3cc4c(cc3[nH]c2=O)OCO4)c1	TDP1 cell noCPT inconclusive
CCC(NC(=O)c1cc(COc2ccc(C)nc2)on1)c1ccc(C)cc1 (stereo unspecified)	TDP1 cell noCPT inconclusive, TDP1 cell CPT 16µM
